# Screens as filed in PubChem BioAssay.
# Shown are actives, neighbours in structure and some others; about 4.1% of the full set was active somewhere.
# DAX1 inh-1 – inhibits human nuclear receptor DAX1; inhibition, % at 6.75 µM; P51843; 340,000 tested, 0.99% active; HEK293 Gal4-DAX1 luciferase reporter, luminescence; AID 504766;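 active = inhibition above the mean over all tested compounds plus 3 SD, cut at about 4.2% in these data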;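 also: 0% = DAX1-transfected cells with DMSO and 100% = empty-vector control cells with DMSO; inhibition shows as a rise in luminescence from relieved DAX1 repression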
# Target sequence (P51843 207-470 limits assumed): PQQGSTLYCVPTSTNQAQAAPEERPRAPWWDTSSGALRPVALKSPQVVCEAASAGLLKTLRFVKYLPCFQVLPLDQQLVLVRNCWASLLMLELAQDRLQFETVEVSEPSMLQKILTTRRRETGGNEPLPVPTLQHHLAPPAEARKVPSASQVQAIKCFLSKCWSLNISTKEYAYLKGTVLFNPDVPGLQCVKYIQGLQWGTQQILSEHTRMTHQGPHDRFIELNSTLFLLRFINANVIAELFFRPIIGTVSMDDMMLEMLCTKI
# DAX1 inh-2 – inhibitors of DAX1 repression of SF-1 activated StAR promoter; HEK293T StAR-luciferase reporter, SF-1/DAX-1 repression relief; inhibition, % at 6.8 µM; 370,000 tested, 1.1% active;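 active = inhibition above the mean over all tested compounds plus 3 SD, cut at about 3.6% in these data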;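 also: 0% = DAX-1 cells with DMSO and 100% = cells lacking DAX-1 with DMSO; higher inhibition means more luminescence from relief of DAX-1 repression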
# hcDAF-12 act – activates DAF-12 receptor from parasite H. contortus | activation, % at 6.8 µM | HEK293 hcDAF-12 lit1-tk-luc reporter, luminescence; 0% DMSO, 100% Δ7-dafachronic acid | 370,000 tested, 1.4% active;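 active = activation above the mean of all tested compounds plus 3 SD, cut at about 5.5% in these data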;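 also: 100% = response to 3 µM Δ7-dafachronic acid high control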
# hgDAF-12 ag – activates the H. glycines DAF-12 receptor ligand-binding domain; HEK293 GAL4-hgDAF12 UAS-luciferase reporter, agonist luminescence; normalized to butyrate control; AID 687014; activation, % at 6.8 µM; 370,000 tested, 1.8% active;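 active = activation above a cutoff set at the mean of all screened compounds plus 3 SD, cut at about 10% in these data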;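 also: 0% = DMSO wells and 100% = sodium butyrate wells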
# ssDAF12 agonist – activates DAF-12 receptor from parasite S. stercoralis. AID 652126. 370,000 tested, 1% active. activation, % at 6.8 µM. HEK293 ssDAF-12/GRIP1 lit1-tk-luc reporter, luminescence; % of 3 µM dafachronic acid response;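 active = activation above the mean over all tested compounds plus 3 SD, cut at about 0.9% in these data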;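 also: 0% = DMSO-only wells and 100% = 3 µM delta7-dafachronic acid wells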
# Numbers without * were called inactive; . = no result given.
SMILES,DAX1 inh-1,DAX1 inh-2,hcDAF-12 act,hgDAF-12 ag,ssDAF12 agonist
Cc1ccc(C(C)C)c(OCC(=O)NNC(=O)CC2OC(=O)c3ccccc32)c1 (stereo unspecified),4.2*,-0.6,-0.6,2.2,-0.1
Cc1ccccc1C(=O)N1CCC(Oc2cccnc2)CC1,.,1.4,-1.8,-0.4,0.1
Clc1ccc(-c2ccccc2)nn1,.,0.3,-0.8,1.2,-0.8
O=C(O)c1ccc(N=NN2CCCCCC2)cc1,1.7,3.2,4.2,10.6*,0.2
COc1cc2c(cc1NC(=O)C(C)OC(=O)/C=C/c1ccc(OC(F)F)cc1)oc1ccccc12 (stereo unspecified),1.5,0.5,8.2*,9.1,-0.1
CCOC(=O)[C@H]1[C@H]2COc3ccc(Br)cc3[C@H]2N2C(=O)CN(CCc3c[nH]c4ccccc34)C(=O)[C@@]12C,0.2,-0.2,2.2,-0.8,0.9*
Cc1ccc(S(=O)(=O)N(C)CC(=O)NCC(=O)Nc2ccc(F)c(F)c2F)cc1,4.7*,-1.4,-0.2,-1.0,-0.8
NC(=O)c1ccccc1OCC(=O)Nc1ccc2c(c1)OCCO2,0.7,4.5*,4.7,8.5,-0.5
O=C(CSc1nccc(-c2cccs2)n1)Nc1cccc(Cl)c1Cl,1.0,0.1,1.9,1.4,1.1*
COC(=O)[C@]1(CNC(=O)C(C)(C)C)CC(=O)N(C)[C@@H]1c1ccccc1,.,0.2,-0.5,-3.2,-1.4
O=C(/C=C/c1ccc(Cl)c(Cl)c1)Nc1cccnc1,2.0,0.9,-2.3,4.1,-1.4
CC(=NNC(=O)c1cc(C)oc1C)c1ccc(Br)s1,0.9,0.1,-1.6,-1.2,-1.4
O=C(COC(=O)COc1ccccc1)NCc1ccc2c(c1)OCO2,-2.1,0.5,0.1,1.6,-0.3
O=c1c(O)c(-c2cccs2)oc2ccc(Cl)cc12,0.3,0.2,0.3,1.9,-1.7
CCOC(=O)/C(C#N)=C\c1cc(C)n(-c2ccccc2)c1C,5.3*,-0.7,-0.1,-4.0,-1.8
CCOC(=O)N1C(=O)C[C@](Sc2ccc(OC)cc2)(C(=O)N2CCOCC2)[C@H]1c1ccc(OC)cc1,.,-2.1,0.1,4.1,-0.8
Cc1onc(-c2ccccc2Cl)c1C(=O)NCC1CCCO1 (stereo unspecified),-0.9,-0.1,-0.7,-0.5,-1.0
CCn1c(C)cc(/C=C2/SC(=S)N(CC(=O)O)C2=O)c1C,-1.2,0.9,-1.3,2.7,-1.3
Cc1nc2sc(C(N)=O)c(N)c2c(C)c1CC(=O)c1ccccc1,-0.1,1.4,-0.2,12.4*,-0.9
O=C(C1CN(C(=O)c2cc3cc(Cl)ccc3o2)c2ccccc2O1)N1CCCCC1 (stereo unspecified),0.5,-2.4,-1.1,-2.5,-1.6
COc1ccccc1N1CCN(C(=O)c2cc3cc(F)ccc3[nH]2)CC1,-1.5,-0.5,5.8*,1.6,-0.1
Cc1ccc(N(CCC#N)C(=O)CSc2nc3ccccc3c(=O)[nH]2)cc1,0.2,3.7*,-1.5,1.8,-0.9
O=C(CSc1nncs1)NNC(=O)c1ccccc1Br,-0.2,-0.5,-0.3,2.2,-0.9
CC(=O)CC(=O)O[C@@H]1C=C[C@H](NC(=O)OC(C)(C)C)C1,.,0.3,1.0,-0.7,-1.3
CCNC(=O)CSc1nc(-c2ccc(F)cc2)cs1,-1.3,1.7,-1.5,1.8,-1.0
SMILES,DAX1 inh-1,DAX1 inh-2,hcDAF-12 act,hgDAF-12 ag,ssDAF12 agonist
CC(=O)C(C)Oc1ccc2c3c(c(=O)oc2c1)CCCCC3 (stereo unspecified),1.6,-0.1,3.6,11.1*,-1.3
CCOC(=O)Cc1csc(-n2sc3ccccc3c2=O)n1,1.8,0.2,6.3*,1.3,0.2
CCc1cc(=O)oc2cc(OC(C)C(=O)N3CC[C@@]4(O)CCCC[C@H]4C3)ccc12 (stereo partly specified),.,-0.2,2.7,1.3,-1.7
O=C(O)/C=C/c1ccc(O)c(O)c1,-0.2,0.5,0.0,1.3,-1.4
CCc1ccc(C2=NN(C(=O)CCC(=O)O)C(c3cccs3)C2)cc1 (stereo unspecified),4.7*,-0.5,1.0,6.0,0.1
CC1CCc2c(sc3ncn(CC(=O)N=Nc4c(O)[nH]c5ccccc45)c(=O)c23)C1 (stereo unspecified),4.6*,-0.1,3.5,3.3,0.0
O=C(CCC(=O)c1cccs1)NCCc1ccc(F)cc1,2.0,3.8*,3.0,-3.1,-0.1
COc1cccc(C2NC(=O)CCC2[N+](=O)[O-])c1OC (stereo unspecified),2.5,-0.1,-2.2,-1.7,-0.6
O=c1cc(-c2cccs2)oc2ccc(Cl)cc12,5.3*,0.9,4.9,10.3,-0.5
O=C(NC1CCCCCC1)C1CCN(S(=O)(=O)c2cccc3cccnc23)CC1,6.1*,-1.6,-1.4,-0.6,-0.3
COc1ccc(C(=O)NCCSc2ccccn2)cc1,0.0,3.2,6.4*,11.7*,0.2
Clc1ccc(-n2ncc3c(NCc4cccnc4)ncnc32)cc1Cl,0.6,0.0,-1.7,4.1,-0.7
CCN(CC)c1ccc(NC(=S)NCC2CCCO2)cc1 (stereo unspecified),-0.1,4.4*,2.0,7.9,-1.2
Cc1ccc(S(=O)(=O)NCC(=O)Nc2cccc([N+](=O)[O-])c2)cc1,-0.1,-0.5,5.3,1.1,1.7*
CCc1ccc(N(CC(=O)Nc2ccccc2C(=O)N2CCOCC2)S(C)(=O)=O)cc1,-0.6,-0.7,-0.4,-0.7,1.5*
CC#CCc1cc2ccccc2c(=O)o1,4.6*,1.4,-0.2,2.7,-0.8
S=C(NCc1ccco1)Nc1ccc(Cl)cc1Cl,0.0,0.2,0.1,5.7,-0.9
CC(Oc1ccc2ccc(=O)oc2c1)C(=O)NCC1CCC(C(=O)O)CC1 (stereo unspecified),4.7*,1.2,-0.7,-2.3,-0.1
Nc1nc2ncc(CNc3ccc(C(=O)N[C@@H](CCC(=O)O)C(=O)O)cc3)nc2c(=O)[nH]1,5.2*,0.9,0.8,2.5,-1.7
COc1cc2ccc(-c3ccc4ccccc4n3)cc2cc1OC,1.6,1.0,0.7,5.8,-0.7
C/C(=N\NC(=O)c1ccn(C)n1)c1ccc(NC(=O)C2CCCC2)cc1,6.6*,1.1,1.1,6.2,-0.4
CCOC(=O)c1cc(C#N)c(SCC(N)=O)[nH]c1=O,4.5*,0.2,0.5,1.7,-1.5
NC(=O)c1nsc(C(=O)N(c2cccc(F)c2)C(C(=O)NCC2CCCO2)c2ccc3ncccc3c2)c1N (stereo unspecified),-1.4,-0.6,-0.9,-2.2,-1.0
COc1ccccc1N1CCN(/N=C\c2ccccc2)CC1,5.1*,0.8,2.8,5.0,-1.0
O=C(Nc1ccc(Oc2ccccc2)nc1)[C@H]1O[C@@H](n2ccc(=O)[nH]c2=O)[C@H](O)[C@@H]1O,.,0.9,-0.2,-0.9,-1.2
Cc1ccc(NC(=O)c2cccc3c2-c2ccccc2C3=O)c(C)c1,.,0.1,0.7,3.3,-1.2
Cc1ccc(-c2csc(NC(=O)c3ccco3)n2)cc1C,4.3*,0.1,4.0,10.3,0.4
